# Sampled rows, rich in hits. Any-hit rate of the full collection: about 9.3%.
# SMN2 splice up: SMN2 splice variant enhancement; HEK293 SMN2-luciferase splicing reporter, luminescence, 30-36 h; Potency, µM (highest dose often 46.1 µM), for the others: at the top dose activity change, positive = activation, actives largely listed as activators; 210,000 tested, 2.8% active; AID 1458; also: % of control where 0% means no effect; nearly all actives have a fitted effect of over 55% in size
#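 qHTS luciferase splicing reporter: luminescence rises when SMN2 exon 7 is included in transfected HEK293 cells. Compound exposure lasted 30-36 h at 37C, with 4.5 mM final sodium butyrate as control, followed by a ONE-Glo read.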
# FLuc modulator: inhibits or activates purified firefly luciferase, miR-21 counter-screen; purified FLuc, Km substrates, luminescence inhibition; Potency, µM (titrated, usually from 57.5 µM), for inactives: at the top dose activity change, negative = inhibition, actives largely listed as inhibitors; 360,000 tested, 6.9% active; AID 588342;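 also: plate controls were vehicle for no effect and reference inhibitor for full effect; nearly all actives have a fitted effect of over 55% in size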
# Target sequence (P08659 whole entry, looked up): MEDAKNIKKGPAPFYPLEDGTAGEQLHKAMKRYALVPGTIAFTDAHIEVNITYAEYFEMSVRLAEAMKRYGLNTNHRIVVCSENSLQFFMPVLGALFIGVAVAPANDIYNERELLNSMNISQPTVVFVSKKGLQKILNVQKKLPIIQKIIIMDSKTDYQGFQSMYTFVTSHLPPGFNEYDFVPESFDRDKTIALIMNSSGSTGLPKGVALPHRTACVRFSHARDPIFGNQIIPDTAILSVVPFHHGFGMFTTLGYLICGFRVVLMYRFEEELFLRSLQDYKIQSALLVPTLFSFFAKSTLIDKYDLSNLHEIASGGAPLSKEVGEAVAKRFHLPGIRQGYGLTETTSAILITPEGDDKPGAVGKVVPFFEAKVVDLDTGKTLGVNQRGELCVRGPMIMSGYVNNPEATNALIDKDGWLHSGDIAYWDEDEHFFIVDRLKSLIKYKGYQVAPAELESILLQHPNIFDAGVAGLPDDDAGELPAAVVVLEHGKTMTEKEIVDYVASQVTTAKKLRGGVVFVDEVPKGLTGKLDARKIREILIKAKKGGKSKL
#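 Purified P. pyralis luciferase (10nM final) with 10uM D-luciferin and 10uM ATP (Km levels) in 50mM Tris acetate pH 7.5, 10mM Mg acetate, 0.01% Tween-20, 0.05% BSA; qHTS 6-point titration, ~60 µM downward; luminescence read.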
# NPC1 promoter act: activates the NPC1 promoter. 320,000 tested, 2.4% active. Huh7 NPC1 promoter luciferase reporter, 24 h. Potency, µM (highest dose often 9.22 µM), inactives show at the top dose activation, usual class: activators; also: % of control where 0% means no effect; nearly all actives have a fitted effect of over 60% in size
#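 In 1536-well qHTS, Huh7 cells harboring an NPC1 promoter–luciferase construct received compound for 24 h; activation was quantified by luminescence following luciferase reagent addition.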
# Rab9 promoter act: activates the Rab9 promoter. 320,000 tested, 2.8% active. Potency, µM (titrated, usually from 9.22 µM), for inactives: at the top dose activation, negative = inhibition, hits mostly activators. Huh7 Rab9 promoter-luciferase reporter, luminescence, 24 h; also: % of control where 0% means no effect; nearly all actives have a fitted effect of over 60% in size
#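 Huh7 cells stably carrying Rab9 promoter–luciferase reporter, plated 1500 cells/well, compound added after 2 h and incubated 24 h at 37 °C; luciferase luminescence then read after 10 min with detection reagent.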
# ELG1 genotox: induces genotoxicity in HEK293T cells with luciferase-tagged ELG1; 330,000 tested, 1.3% active; AID 504466; HEK293T ELG1-luciferase reporter, luminescence, 16 h; Potency, µM (titrated, usually from 46 µM), without a hit: at the top dose activity change, positive = activation, most hits filed as activators; also: % of control where 0% means no effect; nearly all actives have a fitted effect of over 60% in size
#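 ELG1-luciferase HEK293T cells, 2,000/well; compound pinned in; 16 hr, 37 °C, 5% CO2; ONE-Glo, 30 min RT; luminescence on CCD imager.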
# ELG1 repair inh: ELG1-dependent DNA repair inhibition. HEK293T ELG1-luciferase reporter, luminescence, 16 h; DNA damage induced by 5-fluorouridine. Potency, µM (doses to about 46.1 µM), for inactives: at the highest dose activity change, negative = inhibition, usual class: inhibitors. 330,000 tested, 2.3% active. AID 504467; also: % is scaled to controls: 0 for no effect and ±100 for the full control effect; nearly all actives have a fitted effect of over 55% in size
#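 DMSO vehicle served as the neutral condition. Each well held 2,000 cells given 5-fluorouridine plus compound; after 16 hr at 37 °C/5% CO2, ONE-Glo was added and luciferase measured 30 min later.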
# An asterisk follows results filed as active; ? = inconclusive; · = no result shown; [ ] = another dose, or the depositor's remark. Calls follow the shape of the dose curve; as a rule, active = well fitted curve in the direction sought with a large enough effect; inconclusive = small, poorly fitted or top-dose-only effect, or another doubt; inactive = no such curve, though single readings can be large; an effect the other way counts as inactive or inconclusive. Potency is read from the fitted curve at half-maximal effect.
SMILES,SMN2 splice up,FLuc modulator,NPC1 promoter act,Rab9 promoter act,ELG1 genotox,ELG1 repair inh
Cc1ccc(C)n1-c1ccc(-c2nnco2)cc1,7%,-16%,0%,2%,10%,16%
Cc1ccc(CN2CCSc3ccc(C(=O)Nc4ccc(C)cc4)cc32)cc1,?,21µM*,·,·,·,·
O=C(NNc1c2ccccc2nc2ccccc12)c1ccc(O)cc1O,-3%,13µM*,-1%,-3%,-1%,-21%
Cc1cccc(C(=O)N[C@H](C(=O)Nc2ccc(C)c(S(=O)(=O)N3CCOCC3)c2)C(C)C)c1,·,·,·,·,-1%,?
Cc1cc(C)c2c(N)c(C(=O)c3ccccc3Cl)sc2n1,·,-1%,0%,-6%,-11%,-27%
Fc1ccc(/C=N/Nc2nc3ccccc3[nH]2)cc1F,12%,12µM*,?,29%,10%,?
CC(C)OC(=O)CC(=O)CSc1nc2c(cc1C#N)CCCC2,2%,13µM*,·,·,·,·
CC(C)c1ccc(N2C(=O)N(Cc3cccc([N+](=O)[O-])c3)c3ccccc3S2(=O)=O)cc1,·,-2%,·,·,·,·
CCN1C(=O)C(=O)c2cc(C)ccc21,·,·,·,·,5%,?
N#Cc1c(N2C(=O)Nc3ccccc3N2O)sc2c1CCCCCC2,18%,?,9%,1%,-3%,?
Cc1ccc(-n2ncc3c(N4CCCC(C)C4)ncnc32)c(C)c1 (stereo unspecified),·,7.6µM*,3.2µM*,2µM*,?,?
NC(=O)c1c(NC(=O)c2ccccc2F)sc2c1CCCC2,·,1.9µM*,1.6µM*,0.89µM*,?,?
O=C(CSc1nc2ccccc2[nH]1)NC1CCS(=O)(=O)C1 (stereo unspecified),-5%,7%,1%,-2%,-6%,19%
Cc1ccc[n+](CC(=O)Nc2c(Cl)cc(Cl)cc2Cl)c1,·,19µM*,11%,24%,11%,?
COc1cccc(-c2nc(-c3ccc(-c4ccccc4)nc3OC)no2)c1,1%,2.4µM*,·,·,·,·
O=C1NC[C@@H](c2ccccc2)OC(=O)[C@@H](Cc2ccc(F)cc2)C/C=C\C[C@@H]1CC(=O)N(CCO)Cc1ccccc1,·,·,·,·,-7%,21µM*
O=C(c1ccco1)n1nc(-c2ccccc2)nc1NCc1ccco1,?,-8%,8%,18%,7%,?
COc1cc(/C=C/c2[nH]c(=O)[nH]c(=O)c2[N+](=O)[O-])cc(OC)c1O,·,?,-7%,-3%,-1%,-2%
COC(=O)c1ccncc1N,5%,6%,1%,-2%,-1%,6%
CN(C)CCNC(=O)CCCn1c(=O)c2cccn2c2ccccc21,·,15µM*,·,·,·,·
CCC(NC(=O)Nc1cccc(C)c1)c1c(-n2cccc2)sc2c1CCN(C)C2 (stereo unspecified),·,-1%,·,·,·,·
COc1cccc(/C=N/n2cnc3cc(C)c(C)cc32)c1OC,·,12µM*,?,20%,16%,?
COc1ccc(C(=O)c2sc3nc(-c4ccccc4)ccc3c2N)cc1,-1%,-18%,-3%,-10%,0%,3%
O=C(O)c1ccc(COc2ccc3c(c2)CCC3)cc1,·,5.4µM*,?,?,9%,?
Cc1ccc(SCc2cc(=O)[nH]c(Nc3nc(C)c4ccc(C)cc4n3)n2)cc1,-10%[1.84 µM],0%,-3%,4%,-5%,12%
SMILES,SMN2 splice up,FLuc modulator,NPC1 promoter act,Rab9 promoter act,ELG1 genotox,ELG1 repair inh
C/C(=N\O)c1ccc(N2C(=O)C3CC=C(Cl)CC3C2=O)cc1 (stereo unspecified),?,11µM*,?,?,?,?
Cc1cccc(-c2nnc(NC(=O)c3cccs3)s2)c1,?,7.6µM*,27%,20%,10%,?
CCOc1ccc(OCC)c(NC(=O)c2ccc(-c3ccccc3)s2)c1,4%,3%,·,·,·,·
Cn1ccnc1SCC(=O)N1CCc2ccccc21,·,15µM*,2.2µM*,2.8µM*,?,?
CC(=O)Nc1ccc(NC(=O)COc2ccc3c(c2)CCC3)cc1,-5%,-17%,-5%,-2%,5%,-10%
COC(=O)c1sccc1NC(=S)Nc1cccc(F)c1,·,0%,2%,-3%,-5%,-2%
CCN(CC)CCNC(=O)c1cccc(NC(=O)C(=O)c2cc(Br)ccc2NC(C)=O)c1,-10%,1%,-5%,3%,3%,0%
O=C(Cn1cnc2c(nnn2Cc2ccc(F)cc2)c1=O)NCc1ccc(F)cc1,-6%,1%,-13%,-5%,-3%,-21%
Cc1cccc(C)c1NC(=S)N(Cc1ccccc1)Cc1cccnc1,-11%,1%,-2%,-1%,-15%,?
Cc1ccc(-c2cn3c(n2)SCC3)cc1,11µM*,?,2.2µM*,2µM*,-7%,?
COC(=O)c1sc(NC(=O)c2ccoc2C)nc1C,22µM*,?,29%,?,?,-24%
C/C=C(/C)C(=O)Nc1cccc(C2=NOC3(C2)C[C@H](C(N)=O)N(C(=O)COc2ccc(Cl)cc2)C3)c1 (stereo partly specified),·,-13%,-6%,1%,-1%,?
Cn1nnnc1SCc1cccc(CSc2nnnn2C)n1,14%,7%,1%,5%,?,2%
COc1ccc2nc(NC(=O)CSc3cn[nH]n3)sc2c1,·,6.7µM*,?,4µM*,?,?
Cn1c(SCC(=O)Nc2ccc(F)cc2)nnc1-c1cccnc1,4%,1%,-2%,-1%,-13%,28%
COc1ccc(CCC(=O)Nc2nc3ccccc3[nH]2)cc1OC,9%,1%,8%,12%,11%,-8%
O=C(c1cccc(S(=O)(=O)N2CCCCC2)c1)N1CCN(Cc2ccccc2)CC1,·,0%,-1%,1%,0%,?
Nc1nc(Nc2ccccc2F)sc1C(=O)c1ccc(Cl)cc1,14µM*,15µM*,·,·,·,·
OCCCNc1nc(-c2ccccc2)nc2c1oc1ccccc12,·,?,2%,-2%,-7%,23µM*
O=C(/C=C/c1ccco1)c1ccc(O)cc1,6%,13µM*,13%,?,?,?
COc1cccc(OCc2cc(C(=O)N3CCN(C)C(c4ccccc4)C3)no2)c1 (stereo unspecified),·,27µM*,26%,?,7%,?
O=C(NCc1ccc(Cl)cc1)C(=O)c1cn(CC(=O)N2CCOCC2)c2ccccc12,·,-17%,-3%,-2%,6%,10%

# Assay outcomes (PubChem BioAssay)
